Results on 11 compounds are retold here after PubChem BioAssay (Tox21).

Structures are written as SMILES. “And” between values parts separate entries of the source, which are not always exact repeats. Equal values may be shown once. Records with an inconclusive call do not appear. Where a structure was tested more than once in an assay, its records may differ in their call. The source made the active and inactive calls. Unless noted, calls come from the whole dose curve; as a rule, active = well fitted curve in the direction sought with a large enough effect in the repeat runs; inconclusive = weak or mixed curves; inactive = no such curve, though single readings can be large; an effect the other way counts as inactive or inconclusive.

Experiment [1] in a line: qHTS assay to identify small molecule antagonists of the retinoid acid receptor (RAR) signaling pathway - cell viability counter screen (AID 1159551). Note: nearly all actives have a fitted effect of over 35% in size. The method, boiled down: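 Luminescent ATP quantitation (CellTiter-Glo) gave cell viability in C3RL4 cells exposed to test chemicals for 6 h at 37 C alongside 1 uM final retinol.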
On the technique in general: qHTS replaces the single test concentration by a dilution series.

Experiment [2] can be described thus: qHTS assay to identify small molecule antagonists of the retinoic acid receptor (RAR) signaling pathway (AID 1159552; note: nearly all actives have a fitted effect of over 50% in size). Summed up:
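Cells of the C3RL4 line were seeded, incubated overnight, then dosed with compounds in DMSO followed immediately by retinol (1 uM final). Six hours later luciferase detection reagent went in; signal was measured after 30 min at RT.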

Experiment [3] can be described thus: qHTS assay to identify small molecule agonists of the retinoic acid receptor (RAR) signaling pathway (AID 1159553). Summed up:
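Luminescence from a RARE-driven luciferase reporter in C3RL4 cells served as the read-out, measured after 30 min with detection reagent at room temperature. Compounds in DMSO were applied for 6 hr at 37 C following overnight seeding.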

Experiment [4] can be described thus: qHTS assay to identify small molecule antagonists of the estrogen related receptor (ERR) signaling pathway - cell viability counter screen (AID 1224818). Note: series mostly up to about 46 µM. Summed up: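 Multiplexed counter screen to separate cytotoxic compounds from true ERR modulators. ERR cells received DMSO-dissolved compounds after a 6 h pre-incubation, were exposed 17.5 h at 37 C, then assayed with CellTiter-Fluor fluorescence.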

Experiment [5] can be described thus: qHTS assay to identify small molecule antagonists of the estrogen related receptor signaling pathway with the pleiotropic PPARgamma coactivator (PGC) cell viability counter screen (AID 1224822; note: series mostly up to about 46 µM). The method, boiled down: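 Cells: PGC/ERR, 2,000/well, 1536-well format. Pre-incubation 6 h, 37 C/5% CO2. Compound exposure 17.5 h, 37 C. Detection: CellTiter-Fluor, 30 min, fluorescence.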

A short description of experiment [6]: qHTS assay to identify small molecule antagonists of the estrogen related receptor (ERR) signaling pathway from Tox21 library - cell viability counter screen (AID 1224834). Note: nearly all actives have a fitted effect of over 30% in size. Note: potency is the fitted concentration of half-maximal effect. The method, boiled down:
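Fluorescence from CellTiter-Fluor gives the viability read-out, taken 30 min after reagent addition. Before that, ERR cells seeded 6 h earlier were incubated with compounds for 17.5 h at 37 C.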

The target in experiment [7] is Luciferin 4-monooxygenase (Photinus pyralis) (UniProt P08659). As to the kind of experiment: qHTS assay to identify small molecule inhibitors of firefly luciferase (AID 1224835). Note: series mostly up to about 120 µM; nearly all actives have a fitted effect of over 25% in size. Summed up:
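Biochemical qHTS: compounds run as interplate titrations against purified firefly enzyme, with D-luciferin and ATP each at its KM concentration. Light output recorded by CCD imaging.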

Experiment [8] in a line: qHTS assay to identify small molecule agonists of the constitutive androstane receptor (CAR) signaling pathway - cell viability counter screen (AID 1224836). Note: series mostly up to about 92 µM; nearly all actives have a fitted effect of over 45% in size. The method, boiled down: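 HepG2-CYP2B6-hCAR, 2500 cells/well, 4 h pre-incubation; cpd 15 conc + PK11195 0.75 uM final; 23 h, 37 C/5% CO2; CellTiter-Fluor, fluorescence.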
The nature of experiment [9]: qHTS assay to identify small molecule antagonists of the constitutive androstane receptor (CAR) signaling pathway - cell viability counter screen (AID 1224837). Note: series mostly up to about 92 µM; nearly all actives have a fitted effect of over 45% in size. The method, boiled down: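 HepG2-CYP2B6-hCAR cells, 2500/well, 4 hr pre-incubation; compound titration, 15 conc.; CITCO 50 nM final; 23 hr, 37 C/5% CO2; CellTiter-Fluor, fluorescence intensity.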
A short description of experiment [10]: qHTS assay to identify small molecule antagonists of the estrogen related receptor signaling pathway with the pleiotropic PPARgamma coactivator (PGC) from Tox21 10K library - cell viability counter screen (AID 1224840; active = well fitted cell-killing curve with a large enough effect in the repeat runs, not every such curve was filed as active; note: nearly all actives have a fitted effect of over 40% in size; note: potency is the fitted concentration of half-maximal effect). The method, boiled down: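 PGC/ERR cells, 2,000/well; 6 h pre-incubation 37 C/5% CO2; cpd in DMSO via pin tool; 17.5 h 37 C; CellTiter-Fluor, 30 min; fluorescence.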

Experiment [11] has as its target Thyrotropin receptor (Homo sapiens) (UniProt P16473). As to the kind of experiment: qHTS assay to identify small molecule agonists of the thyroid stimulating hormone receptor (TSHR) signaling pathway (AID 1224843; calls by dose curve; note: nearly all actives have a fitted effect of over 45% in size; note: potency is the fitted concentration of half-maximal effect). The method, boiled down: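 TSHR-HEK293 cells in agonist mode, 30 min room-temperature step, then cAMP measured by competitive HTRF (cAMP-d2 with anti-cAMP cryptate) after 1 h at room temperature. Tested at 15 concentrations in triplicate.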

A short description of experiment [12]: qHTS assay to identify small molecule agonists of the RXR signaling pathway - cell viability counter screen (AID 1159529). Note: nearly all actives have a fitted effect of over 50% in size. Note: potency is the fitted concentration of half-maximal effect. Summed up: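 HEK 293T RXRa-bla cells, 2% CS-FBS; 5 h settle; cpd 16 h 37 C, 5% CO2; CellTiter-Glo 30 min RT, luminescence. Tetraoctyl ammonium bromide as positive control.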
Experiment [13] addresses Nuclear receptor subfamily 1 group I member 3 (Homo sapiens) (UniProt Q14994). Briefly: qHTS assay to identify small molecule antagonists of the constitutive androstane receptor (CAR) signaling pathway (AID 1224838).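 Note: HepG2 cells stably expressing hCAR with CYP2B6 luciferase reporter stimulated by CITCO; nearly all actives have a fitted effect of over 40% in size.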 Note: potency is the fitted concentration of half-maximal effect. Summed up: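 HepG2-CYP2B6-hCAR cells; 4 h pre-incubation; cpd (15 conc) + CITCO 50 nM final; 24 h, 37 C/5% CO2; ONE-Glo, luminescence.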
For experiment [14] the target is unchanged. Briefly: qHTS assay to identify small molecule agonists of the constitutive androstane receptor (CAR) signaling pathway (AID 1224839).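 Note: HepG2 cells stably carrying human CAR and a CYP2B6 luciferase reporter; series mostly up to about 92 µM; nearly all actives have a fitted effect of over 15% in size.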 Summed up:
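HepG2-CYP2B6-hCAR cells, 2500/well, 4 h pre-incubation; compounds 15 conc.; PK11195 0.75 uM final; 24 h, 37 C/5% CO2; ONE-Glo luciferase read.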

Experiment [15] can be described thus: qHTS assay to identify small molecule antagonists of the estrogen related receptor signaling pathway with the pleiotropic PPARgamma coactivator (PGC) from Tox21 10K library (AID 1224841; call rule not given here; note: actives are mostly falling curves and most rising ones were filed inactive; nearly all actives have a fitted effect of over 50% in size; note: potency is the fitted concentration of half-maximal effect). The method, boiled down:
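PGC/ERR cell line, 2,000 cells/well; 6 h pre-incubation 37 C/5% CO2; compounds (DMSO) pinned in; 18 h, 37 C; One-Glo, 30 min RT; luminescence.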

Experiment [16] is described as follows: qHTS assay to identify small molecule agonists of the estrogen related receptor signaling pathway with the pleiotropic PPARgamma coactivator (PGC) from Tox21 10K library (AID 1224842). Note: nearly all actives have a fitted effect of over 15% in size. The method, boiled down:
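PGC/ERR reporter cell line, 2,000 cells per well, incubated 6 h at 37 C before 23 nL compound in DMSO was added. After 18 h at 37 C, One-Glo luminescence read following 30 min at room temperature.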

Nuclear receptor subfamily 1 group I member 3 (Homo sapiens), sequence (Q14994 whole entry, looked up): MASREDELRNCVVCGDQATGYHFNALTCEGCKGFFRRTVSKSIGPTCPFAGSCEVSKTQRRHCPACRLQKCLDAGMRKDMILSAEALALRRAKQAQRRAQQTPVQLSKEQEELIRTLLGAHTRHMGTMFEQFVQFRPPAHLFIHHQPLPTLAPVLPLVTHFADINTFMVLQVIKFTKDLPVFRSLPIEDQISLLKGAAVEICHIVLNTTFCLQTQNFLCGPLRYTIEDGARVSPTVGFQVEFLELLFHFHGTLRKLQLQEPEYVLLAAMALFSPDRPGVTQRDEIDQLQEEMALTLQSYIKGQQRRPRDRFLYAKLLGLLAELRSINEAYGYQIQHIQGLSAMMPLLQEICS
Luciferin 4-monooxygenase (Photinus pyralis), sequence (P08659 whole entry, looked up): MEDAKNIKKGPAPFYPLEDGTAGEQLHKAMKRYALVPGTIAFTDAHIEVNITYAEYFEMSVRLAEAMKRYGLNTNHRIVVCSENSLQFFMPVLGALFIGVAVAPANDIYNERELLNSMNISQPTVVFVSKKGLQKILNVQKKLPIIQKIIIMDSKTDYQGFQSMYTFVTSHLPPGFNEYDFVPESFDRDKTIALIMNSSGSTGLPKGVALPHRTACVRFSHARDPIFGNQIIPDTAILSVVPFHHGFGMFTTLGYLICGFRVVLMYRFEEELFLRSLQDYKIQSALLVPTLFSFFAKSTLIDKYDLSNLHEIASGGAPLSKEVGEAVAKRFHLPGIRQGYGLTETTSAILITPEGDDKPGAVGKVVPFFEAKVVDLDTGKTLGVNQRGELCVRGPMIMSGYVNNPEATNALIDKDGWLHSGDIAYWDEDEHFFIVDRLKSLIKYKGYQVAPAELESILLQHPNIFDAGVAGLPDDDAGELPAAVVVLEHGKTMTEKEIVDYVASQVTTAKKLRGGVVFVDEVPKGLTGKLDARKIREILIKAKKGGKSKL
Thyrotropin receptor (Homo sapiens), sequence (P16473 whole entry, looked up): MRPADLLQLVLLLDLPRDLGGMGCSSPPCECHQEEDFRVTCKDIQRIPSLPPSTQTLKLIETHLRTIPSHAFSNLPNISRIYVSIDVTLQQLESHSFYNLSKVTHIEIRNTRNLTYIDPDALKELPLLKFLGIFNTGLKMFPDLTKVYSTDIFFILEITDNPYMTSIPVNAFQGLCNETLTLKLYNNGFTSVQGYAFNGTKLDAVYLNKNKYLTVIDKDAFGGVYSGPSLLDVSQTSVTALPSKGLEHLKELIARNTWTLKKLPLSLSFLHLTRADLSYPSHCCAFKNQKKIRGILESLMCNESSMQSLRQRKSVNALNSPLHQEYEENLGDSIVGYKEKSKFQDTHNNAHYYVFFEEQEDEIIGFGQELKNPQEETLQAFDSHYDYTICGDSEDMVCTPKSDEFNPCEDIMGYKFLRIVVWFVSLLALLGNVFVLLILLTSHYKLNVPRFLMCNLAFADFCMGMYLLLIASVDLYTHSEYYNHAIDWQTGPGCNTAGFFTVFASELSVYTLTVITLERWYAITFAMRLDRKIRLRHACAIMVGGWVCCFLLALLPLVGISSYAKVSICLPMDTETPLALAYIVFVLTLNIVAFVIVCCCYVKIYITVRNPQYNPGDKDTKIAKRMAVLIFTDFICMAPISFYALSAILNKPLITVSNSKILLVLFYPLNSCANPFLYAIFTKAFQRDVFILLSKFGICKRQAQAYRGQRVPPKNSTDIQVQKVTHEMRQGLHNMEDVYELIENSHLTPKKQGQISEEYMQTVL

As to `CN(C)CCN(Cc1cccs1)c1ccccn1`, the Potency entry in experiment [1], in experiment [2], in [3], in [4], in experiment [5] and in experiment [6] was “inactive” each time. Besides, the Potency entry in [7], in [8], in experiment [9], in [10] and in experiment [11] was “inactive” throughout.

Consider `O=C(COc1ccc(Cl)cc1)N1CCN(Cc2ccc3c(c2)OCO3)CC1`, for which the Potency result in experiment [12], in experiment [1], in [7], in [8], in experiment [9] and in experiment [13] was “inactive” in each case. For the same compound, the Potency result in experiment [14], in experiment [10], in experiment [16] and in experiment [11] was “inactive” throughout. Further, the Potency in [15] is 43.3 µM (active).

As for `C=C(C)C1CC=C(C)CC1` (stereo unspecified), the Potency result in experiment [12], in experiment [1], in experiment [6], in experiment [7], in [8] and in experiment [9] was “inactive” each time. Moreover, the Potency entry in [13], in experiment [14] and in experiment [10] was “inactive” in each case.

For the compound `CCCCC(CC)COP(=O)(OCC(CC)CCCC)OCC(CC)CCCC` (stereo unspecified), the Potency entry in experiment [12], in [1], in experiment [6], in [7], in [8] and in [9] was “inactive” each time. The Potency entry in experiment [13], in experiment [14], in experiment [10] and in [11] was “inactive” each time.

For the compound `CC1=CCC(C(C)(C)O)CC1` (stereo unspecified), the Potency result in experiment [12], in [1], in experiment [7], in [8], in [9] and in [10] was “inactive” each time. The Potency entry in [11] is “inactive”.

Take `CNCCCC12CCC(c3ccccc31)c1ccccc12`: the Potency in experiment [12] was 21.9 µM (active) and inactive; in [6], 61.1 µM (active) and inactive; in experiment [13] it was 21.7 µM (active) and inactive; in experiment [10] it was 48.6 µM (active) and inactive; in [11], 4.33 µM (active) and 26.6 µM (active). Further, the Potency entry in [1], in experiment [4] and in experiment [7] was “inactive” throughout.

`COC(C)COC(C)COC(C)CO` (stereo unspecified): the Potency result in experiment [12], in experiment [1], in [6], in [7], in experiment [8] and in experiment [9] was “inactive” in each case. The Potency result in experiment [13], in experiment [14], in [10], in [15], in [16] and in experiment [11] was “inactive” throughout.

With `Cc1cc2nc3c(=O)[nH]c(=O)nc-3n(C[C@H](O)[C@H](O)[C@H](O)CO)c2cc1C`, the Potency result in experiment [12], in experiment [1], in experiment [2], in experiment [3], in experiment [7] and in [13] was “inactive” each time. Besides, the Potency entry in experiment [14] and in experiment [11] was “inactive” each time.

With `CCCCCCCCCCCO`, the Potency result in experiment [12], in experiment [1], in [2], in [3], in [8] and in [9] was “inactive” each time. In addition, the Potency entry in experiment [13], in [14], in experiment [10], in experiment [15], in experiment [16] and in experiment [11] was “inactive” each time.

As for `CC(C)CC(C)(O)C#CC(C)(O)CC(C)C` (stereo unspecified), the Potency result in experiment [12], in experiment [1], in experiment [2], in experiment [3], in experiment [8] and in experiment [9] was “inactive” in each case. Moreover, the Potency result in experiment [13], in experiment [14], in [10], in experiment [15], in experiment [16] and in experiment [11] was “inactive” throughout.

In the case of `Cc1ccc(C)c(O)c1C`, the Potency entry in experiment [12], in experiment [1], in experiment [2], in [3], in [7] and in experiment [8] was “inactive” each time. The Potency result in [9], in [13], in [14], in experiment [10] and in experiment [11] was “inactive” each time.
